# Source: PubChem BioAssay (National Center for Advancing Translational Sciences (NCATS))
# Rows were chosen to be rich in hits. Some 11% of all compounds tested hit in one or more screens of this group.
# PI5P4Ka inh: qHTS for Inhibitors of phosphatidylinositol 5-phosphate 4-kinase (PI5P4K); Phosphatidylinositol 5-phosphate 4-kinase type-2 alpha (Homo sapiens), P48426; PI5P4Kalpha enzyme, ADP-Glo luminescence, 60 min; active compounds read low; max response, %; actives 1.2% (n = 330,000); AID 652105, 2013; active means max response of -50% or lower; inconclusive means between -30% and -50%; inactive means -30% or higher; further: value at the top dose of about 77 µM
#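 Reactions run in 0.038 M HEPES pH 7.4, 0.28 mM EGTA, 0.1% CHAPS and 5% DMSO, with PI5P4Kalpha, substrate, compound and 5 microM ATP final, one hour at room temperature. Readout is ADP-Glo luminescence.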
# L3MBTL1 inh: qHTS Assay for the Inhibitors of L3MBTL1. Lethal(3)malignant brain tumor-like protein 1 (Homo sapiens), Q9Y468. actives 0.66% (n = 230,000). Potency, µM (series often up to 57.1 µM), hits mostly inhibitors. AlphaScreen L3MBTL1–H3K9me1 peptide binding. AID 485360, 2010; further: nearly all actives have a fitted effect of over 60% in size
# Target sequence (Q9Y468 whole entry, looked up): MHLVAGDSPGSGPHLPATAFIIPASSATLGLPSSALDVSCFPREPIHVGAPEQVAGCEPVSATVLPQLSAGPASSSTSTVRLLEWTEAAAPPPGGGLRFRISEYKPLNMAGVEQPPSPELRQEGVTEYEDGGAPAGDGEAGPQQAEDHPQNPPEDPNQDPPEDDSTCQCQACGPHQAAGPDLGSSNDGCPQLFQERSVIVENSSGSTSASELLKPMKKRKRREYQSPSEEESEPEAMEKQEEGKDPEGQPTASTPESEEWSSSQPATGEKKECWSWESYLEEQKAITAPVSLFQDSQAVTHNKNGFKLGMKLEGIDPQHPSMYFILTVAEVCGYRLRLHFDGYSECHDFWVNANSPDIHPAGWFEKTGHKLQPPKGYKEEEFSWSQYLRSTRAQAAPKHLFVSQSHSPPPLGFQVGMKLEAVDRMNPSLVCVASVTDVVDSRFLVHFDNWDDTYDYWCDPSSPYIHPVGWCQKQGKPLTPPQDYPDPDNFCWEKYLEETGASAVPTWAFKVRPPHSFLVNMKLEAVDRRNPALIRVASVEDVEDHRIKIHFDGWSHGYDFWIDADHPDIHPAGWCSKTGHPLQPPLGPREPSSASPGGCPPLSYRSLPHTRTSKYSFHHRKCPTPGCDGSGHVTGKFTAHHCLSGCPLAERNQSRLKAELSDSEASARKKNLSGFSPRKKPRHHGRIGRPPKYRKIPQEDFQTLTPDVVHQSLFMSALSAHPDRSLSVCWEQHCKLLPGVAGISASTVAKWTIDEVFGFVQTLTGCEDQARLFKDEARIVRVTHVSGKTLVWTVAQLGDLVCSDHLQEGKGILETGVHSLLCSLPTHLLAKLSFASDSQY
#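 L3MBTL1 50 nM + b-AHA-H3(1-15)K9me1 75 nM, 30 min RT; compound added, 30 min RT; streptavidin donor/Ni-chelate acceptor beads 10 ug/mL each final, 30 min RT dark; AlphaScreen read.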
# BAZ2B inh: qHTS Assay for Inhibitors of BAZ2B; actives 4.4% (n = 360,000); AlphaScreen BAZ2B-H3K14Ac peptide displacement; Bromodomain adjacent to zinc finger domain protein 2B (Homo sapiens), Q9UIF8; Potency, µM (doses to about 114 µM), most hits filed as inhibitors; AID 504333, 2011; further: nearly all actives have a fitted effect of over 60% in size
#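 BAZ2B (50 nM) with biotin-H3(5-23)K14Ac peptide (50 nM) in PBS pH 7.4, 0.01% Tween-20, preformed 30 min, then compound 30 min at room temperature; top concentration 110uM. AlphaScreen streptavidin donor/nickel chelate acceptor beads (10 ug/mL final), 20 min dark, signal read.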
# G9a block: qHTS Assay for Inhibitors of Histone Lysine Methyltransferase G9a; Potency, µM (series often up to 102 µM), usual class: inhibitors; Histone-lysine N-methyltransferase EHMT2 (Homo sapiens), Q96KQ7; actives 8.8% (n = 350,000); G9a H3K9 monomethylation, AlphaScreen, 2 h; further: nearly all actives have a fitted effect of over 75% in size
#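 Signal arises when biotinylated H3K9 peptide, once monomethylated, bridges streptavidin donor and antibody-captured acceptor beads. Enzyme at 20 nM was preincubated 15 min with test compounds; peptide 500 nM and SAM 20 uM then reacted for 2 h.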
# JMJD2A Tudor: qHTS Assay for Inhibitors of JMJD2A-Tudor Domain; Lysine-specific demethylase 4A (Homo sapiens), O75164; AlphaScreen JMJD2A-Tudor / H3K4me3 peptide binding; Potency, µM (highest dose often 114 µM), most hits filed as inhibitors; actives 4.4% (n = 390,000); AID 504339, 2011; further: nearly all actives have a fitted effect of over 50% in size
# HP1b chromo inh: HTS for Inhibitors of HP1-beta Chromodomain Interactions with Methylated Histone Tails. actives 0.56% (n = 390,000). AlphaScreen HP1-beta / biotin-H3K9me3 peptide binding. Potency, µM (doses to about 114 µM), most hits filed as inhibitors. AID 540317, 2011. Chromobox protein homolog 1 (Homo sapiens), P83916; further: nearly all actives have a fitted effect of over 70% in size
#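 HP1-beta protein (50 nM final) preincubated 30 min at room temperature with biotinylated H3(1-18)K9me3 peptide (50 nM) in PBS pH 7.4, 0.01% Tween-20, then compound added for 30 min. AlphaScreen streptavidin donor/nickel chelate acceptor beads (10 ug/mL final), 30 min dark, luminescence read.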
# Numbers stand for hits; n = inactive; u = inconclusive; x = no result given; [ ] = remark or other dose. Unless noted, the call rests on the fitted dose curve; in most records, active means well fitted inhibition curve with a large enough effect; inconclusive means small, poorly fitted or top-dose-only effect; inactive means no such curve, though single readings can be large or run the other way.
SMILES,PI5P4Ka inh,L3MBTL1 inh,BAZ2B inh,G9a block,JMJD2A Tudor,HP1b chromo inh
CC1CCCN(CCCOc2ccc([N+](=O)[O-])cc2)C1 (stereo not given),n,n,u,8.9µM,22µM,n
COc1ccc(O)c(-c2cc(-c3cccs3)[nH]n2)c1,n,n,71µM,n,n[11.4 µM],n
O=C(CCCn1c(=O)c2ccccc2n(CC(=O)Nc2cccc(C(F)(F)F)c2)c1=O)NCc1ccc2c(c1)OCO2,x,x,n,n,n,n
Cc1noc(C)c1C(=O)Nc1ccc(N(C)C)cc1,n,x,n,u,n,n
Cc1cc(C)c(NC(=O)c2cc(C)nc3c2c(C)nn3-c2cccc(F)c2)c(C)c1,x,x,n,n,n,n
Cc1ccc(NC(=O)CCCn2c(=O)c3cccn3c3cccnc32)c(C)c1,x,x,n,n,n,n
COc1ccc(NC(=O)c2nn(C)c3c2CS(=O)(=O)c2ccccc2-3)cc1Cl,x,x,n,n,n,n
O=C(c1nc(-c2ccccc2)n(-c2ccccc2)n1)N1CCN(S(=O)(=O)c2ccccc2)CC1,n,x,u,u,71µM,n
O=C(CCN1C(=O)/C(=C/c2ccccc2F)SC1=S)NCCCn1ccnc1,n,x,39.8µM,x,u,n
C=CCc1ccc(OCCCCNC2CCCC2)c(OC)c1,n,n,56µM,13µM,u,u
CC[n+]1ccc(/C=C/c2ccc(N(C)C)cc2)c2ccccc21,u,25µM,10µM,x,22µM,18µM
COc1ccc(NC(=O)CSc2nnc(C)c3ccccc23)cc1,n,x,n,50µM,n,n
CC1CCc2c(sc(NC(=O)c3ccccc3)c2C(=O)Nc2ccccc2)C1 (stereo not given),x,x,n,n,n,n
Cc1ccc(CS(=O)(=O)c2cn(CC(=O)N(C)c3ccccc3)c3ccccc23)cc1,x,x,n,n,n,n
O=C(NCc1ccc(F)cc1)C(=O)NCC(c1ccc2c(c1)OCO2)N1CCOCC1 (stereo not given),x,x,n,n,n,n
COc1ccc(-c2nnc(N(C)C(=O)c3ccno3)s2)cc1,n,n,n,n,n,n
O=C(NN=C1CCCCC1)c1ccccc1OCc1ccc(F)cc1,n,n,n,n,n,n
CCC(C)[C@H](N)c1nnc(SCc2ccc(Cl)c(Cl)c2)o1 (stereo not given in full),x,x,u,8.9µM,n,n
Nc1c(C(=O)c2ccccc2)sc(Nc2ccc(Cl)c(Cl)c2)c1C(=O)Nc1ccccc1,x,x,25µM,13µM,45µM,u
COC(=O)N/N=C\c1c(C)[nH]n(-c2ccccc2)c1=O,n,n,u,1.8µM,u,n
O=C(Nc1cccc(F)c1)N1CCCC2(CCN(S(=O)(=O)c3ccccc3)CC2)C1,x,x,x,n[12.7 µM],x,x
O=C(Nc1nc2ccsc2c(=O)s1)c1ccc(F)cc1Cl,n,x,n,n,u,n
O=C(CCN1c2ccccc2Sc2ccccc21)OCC(=O)N1CCN(C(=O)c2ccco2)CC1,n,n,50.1µM,u,u,u
Cc1ccc2c(CN3CCCCC3CCO)cc(=O)oc2c1 (stereo not given),n,x,n,25µM,n,n
Cc1cc(C)cc(NC(=O)CCCN2C(=O)COc3ccc(C)cc32)c1,x,x,n,n,n,n
COc1cccc(CNC(=O)CN2C(=O)COc3ccc(S(=O)(=O)Nc4ccccc4)cc32)c1,x,x,n,n,n,n
CCOc1ccc(-c2cc(CCCC(=O)NCCc3cc(OC)c(OC)c(OC)c3)no2)cc1,x,x,n,n,n,n
COc1ccc(N2CCN(C(CNC(=O)C(=O)NCCCn3ccnc3)c3cccnc3)CC2)cc1 (stereo not given),n,x,x,u,45µM,n
